# Values without a mark were called inactive. No rule for the calls is given here.
# Biological target: Pantothenate synthetase (Mycobacterium tuberculosis (strain ATCC 25618 / H37Rv)) (UniProt P9WIL5)
# Assay: Coupled enzyme confirmation of inhibitors against recombinant Mtb PanC (AID 375);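 also: 0% = full reaction with vehicle and 100% = no enzyme background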
# Conditions: coupled enzyme assay; at 10 µM, active compounds read high
# Chain of Pantothenate synthetase (Mycobacterium tuberculosis (strain ATCC 25618 / H37Rv)) (P9WIL5 whole entry, looked up): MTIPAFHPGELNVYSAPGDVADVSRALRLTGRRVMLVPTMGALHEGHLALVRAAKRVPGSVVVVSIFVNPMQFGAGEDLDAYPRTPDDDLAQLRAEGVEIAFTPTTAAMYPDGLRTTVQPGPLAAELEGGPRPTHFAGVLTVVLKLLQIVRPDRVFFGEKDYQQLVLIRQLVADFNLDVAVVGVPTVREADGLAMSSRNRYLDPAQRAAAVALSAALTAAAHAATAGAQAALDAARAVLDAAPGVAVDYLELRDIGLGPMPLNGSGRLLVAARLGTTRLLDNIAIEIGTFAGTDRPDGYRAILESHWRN
row,Structure (SMILES),inhibition [%]
1,Cc1cc(NC(=O)C(C)(C)C)no1,0
2,Nc1nc2n(n1)C(c1cccc(Cl)c1)CC(c1ccc(F)cc1)N2 (stereo not given),0
3,O=S(=O)(c1cccc(-c2nnco2)c1)N1CCCC1,0
4,NC(=O)C1(N2CCCCC2)CCN(Cc2ccccc2Cl)CC1,0
5,COCCNC(=O)c1ccc(Cl)c(Cl)c1,0
6,O=C(NC1CCN(Cc2ccccc2)CC1)C1CCN(S(=O)(=O)c2cccc3cccnc23)CC1,0
7,CCOC(=O)c1sc(NC(=O)C2CC=CCC2C(=O)O)nc1C (stereo not given),3
8,CCc1nnc2n1N=C(c1ccc(-c3ccc(Cl)cc3Cl)o1)CS2,3
9,Cc1cccc(CC2CC(=O)N(c3ccccc3)C2=O)c1 (stereo not given),0
10,O=C(c1ccco1)N1CCN(S(=O)(=O)c2ccc(C3CCCCC3)cc2)CC1,3
11,O=C1C2CC=C(Cl)CC2C(=O)N1c1ncn[nH]1 (stereo not given),0
12,Cc1ccc(S(=O)(=O)Cc2ccc(C(=O)N3CCN(Cc4ccccc4)CC3)o2)cc1,3
13,CC1=C(C(=O)OC(C)C)C(c2cccc(F)c2)n2ncnc2N1 (stereo not given),2
14,COc1ccccc1OC(=O)c1ccc2nsnc2c1,0
15,Cc1ccc(S(=O)(=O)N2CCCC2)cc1S(=O)(=O)N1CCCC1,0
16,CN1CCN(CCCN2c3ccccc3Sc3ccc(Cl)cc32)CC1,0
17,CCOC(=O)C1(C(=O)OCC)C(c2ccccc2)CC(O)N1C(C)=O (stereo not given),0
18,CC(=O)Nc1cccc(NC(=O)CSc2nn3c(=O)c(C)nnc3s2)c1,2
19,COc1ccc(N2Cc3ccccc3C2)cc1Cl,0
20,CC(=O)N1C(=O)N(C)C2C1N(C(C)=O)C(=O)N2C (stereo not given),1

row,Structure (SMILES),inhibition [%]
1,c1ccc2c(c1)nc(-c1ccncc1)n1nnnc21,11
2,Cc1cccc(CS(=O)(=O)Cc2ccc(C(=O)NCC3CCCO3)o2)c1 (stereo not given),0
3,O=C(NCC1COc2ccccc2O1)C1CCCN(S(=O)(=O)c2cnc[nH]2)C1 (stereo not given),0
4,COc1ccc(S(=O)(=O)NCCSCc2ccco2)cc1Cl,0
5,Cc1nc2nc(-c3cccnc3)nn2c(C)c1Cl,0
6,COc1cc(C2N=C(c3ccccc3)NO2)cc(Br)c1O (stereo not given),4
7,CCN(CC)S(=O)(=O)c1ccc(NC2CCCc3ccccc32)nc1 (stereo not given),0
8,COc1ccc(C)cc1NC(=O)CCN1CCCC1,0
9,CCOC(=O)C1=C(N)c2ccccc2CC1C(C)C (stereo not given),0
10,COc1ccc(OCc2nc(C#N)c(N3CCN(c4ccc(OC)cc4)CC3)o2)cc1,2
11,Cn1c(=O)[nH]c(=O)c2[nH]c(NCCCN3CCOCC3)nc21,0
12,O=C(C1CCCN(S(=O)(=O)c2cccc3nonc23)C1)N1CCC(Cc2ccccc2)CC1 (stereo not given),3
13,O=C(O)c1ccc(-c2ccc(O)c(F)c2)cc1,1
14,c1ccc(-n2cnc3cc(NCc4ccccn4)ccc32)cc1,0
15,Cc1cc(C)c2c(C)nn(C3CCCCC3)c2n1,0
16,O=C(CCn1c(=O)oc2ccccc21)N1CCCCCC1,0
17,CCOC(=O)C(NC(=O)c1ccc(OC)cc1)(N1CCOCC1)C(F)(F)F (stereo not given),2
18,CC(=O)OCC[N+](C)(C)C,0
19,CCOc1ccc2[nH]c(=O)c(C(c3nnnn3Cc3ccco3)N3CCC(C)CC3)cc2c1 (stereo not given),0
20,Cc1cc(C(=O)Nc2sc3c(c2C#N)CCCCC3)cs1,0
